High-throughput results: PubChem, several laboratories
Compounds with a hit are over-represented: about 2% of the library has one in this group of screens.
ABCB6 inh 2 – human ABCB6 transporter inhibition; K562-ABCB6 porphyrin accumulation, flow cytometry, 1 h; hits give low values; fluorescence ratio to DMSO, % at 10 µM; 0.19% of 360,000 active; AID 602162; Q9NP58;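 active = fluorescence ratio to DMSO below 75%, the collection mean minus 3 SD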;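 also: signal is porphyrin accumulated inside mitochondria; lower ratio means ABCB6 inhibition with less porphyrin fluorescence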
NR1D1 modulator – modulates human Rev-erb alpha binding to DNA; activity, % at 10 µM; P20393; Rev-erbα–FITC-DNA binding, fluorescence polarization, 90 min; 0.79% of 370,000 active;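 active = activity above about 14%, limit read from the data; passing the limit was not always enough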
Target sequence (P20393 whole entry, looked up): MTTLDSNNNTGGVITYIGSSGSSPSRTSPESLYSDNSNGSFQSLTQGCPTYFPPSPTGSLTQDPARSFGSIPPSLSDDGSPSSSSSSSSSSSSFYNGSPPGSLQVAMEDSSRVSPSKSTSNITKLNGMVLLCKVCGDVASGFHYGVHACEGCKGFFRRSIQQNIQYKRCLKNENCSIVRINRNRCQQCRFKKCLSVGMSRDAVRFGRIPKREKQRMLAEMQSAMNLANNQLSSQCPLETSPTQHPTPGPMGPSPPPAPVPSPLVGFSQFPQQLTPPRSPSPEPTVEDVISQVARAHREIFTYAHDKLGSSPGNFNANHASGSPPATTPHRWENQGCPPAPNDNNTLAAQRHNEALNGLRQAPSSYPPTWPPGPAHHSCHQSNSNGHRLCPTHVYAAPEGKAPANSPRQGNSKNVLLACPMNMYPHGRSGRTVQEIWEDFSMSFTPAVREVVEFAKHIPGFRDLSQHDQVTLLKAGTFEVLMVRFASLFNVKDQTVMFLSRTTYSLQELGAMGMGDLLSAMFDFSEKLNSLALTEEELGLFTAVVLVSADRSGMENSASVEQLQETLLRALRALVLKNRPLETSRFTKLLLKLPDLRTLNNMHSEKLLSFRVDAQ
VLA-4 inh – inhibition in a human VLA-4 binding assay. P13612. inhibition, % (about 7 µM as worked out from the volumes in the protocol). VLA-4 expressing cells, ligand binding flow cytometry. 0.2% of 330,000 active; in the data active = inhibition above about 50%
Exocytosis inh – lytic granule exocytosis inhibition | inhibition, % at 10 µM | 0.66% of 360,000 active | TALL-104 LAMP-1 surface exposure, flow cytometry; cells stimulated with thapsigargin and PMA;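 active = inhibition above about 55%, limit read from the data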
PG9 Ab binder – small molecules binding HIV-1 gp120 antibody PG9; TR-FRET gp120-PG9 antibody binding; inhibition, % at 6.7 µM; 0.43% of 360,000 active; in the data active = inhibition above about 8.5%
ABCB6 inh CP1 – human ABCB6 transporter inhibition; shares compounds with ABCB6 inh 2; K562-ABCB6 porphyrin accumulation, flow cytometry, 1 h; hits give low values; ratio response (% of DMSO), % at 10 µM; 700 tested, under 10 active;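 active = repeat-averaged ratio response below 75% of DMSO, the collection mean minus 3 SD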;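 also: median porphyrin fluorescence at 575 nm with 488 nm excitation from mitochondria; lower ratio means less porphyrin signal so ABCB6 inhibition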
A number is an active result; n = inactive; x = no result shown.

SMILES | ABCB6 inh 2 | NR1D1 modulator | VLA-4 inh | Exocytosis inh | PG9 Ab binder | ABCB6 inh CP1
CC(C)C[C@@H](CO)N1Cc2nnn(Cc3ccccc3)c2-c2ccccc2S1(=O)=O | x | n | x | x | x | x
Cc1ccc(S(=O)(=O)CCC#N)cc1 | 19.0 | n | n | n | n | n
COC(=O)C1CN(Cc2cn(Cc3ccc(Cl)cc3)nn2)CCS(=O)(=O)N1Cc1ccc(C)cc1 (stereo not drawn) | x | n | x | x | x | x
COC(=O)c1ccc(C2C(C(=O)c3ccc(C)o3)=C(O)C(=O)N2c2cc(C)on2)cc1 (stereo not drawn) | n | n | n | n | n | x
O=C1CSc2ccc(C(=O)N3CCCC(C(=O)N4CCCCC4)C3)cc2N1 (stereo not drawn) | x | n | x | x | x | x
CC(C)c1ccc(CC(=O)N2CCC2(C)C(=O)NS(=O)(=O)c2ccc(F)cc2F)cc1 (stereo not drawn) | n | n | x | n | n | n
Cc1ncc([N+](=O)[O-])n1CC(=O)Nc1cc(Cl)ccc1Cl | 10.0 | n | n | n | n | n
COC(=O)c1sc(NC(=S)NC(=O)c2ccccc2)nc1C | n | n | n | n | n | x
CC(=O)Nc1cccc(-c2ccnc3c2CC(C)(C(=O)Nc2ccc4c(c2)OCO4)O3)c1 (stereo not drawn) | n | n | x | n | n | n
O=C(CCc1ccccc1)N[C@H]1[C@@H](O)CCC[C@]12C(=O)N(Cc1ccccc1)c1ccccc12 | x | n | x | x | x | x
CCCS(=O)(=O)NC(=O)C1(C)CCN(C(=O)c2ccc(C(F)(F)F)cc2)C1 (stereo not drawn) | 70.0 | n | x | n | n | n
COc1cc(C(=O)Nc2cccc(-c3nc4ncccc4o3)c2C)cc(OC)c1OC | n | n | n | n | n | x
CCCCCCCCN1C(=O)[C@@H](CC(=O)NCCCOCCCC)C[C@@]2(C(=O)OC)C1=C[C@H](COCc1ccccc1)O[C@@H]2C | x | n | x | x | x | x
CCCSS/C(CCO)=C(/C)N(C=O)Cc1cnc(C)nc1N | x | n | x | x | x | x
O=C(NCc1ccccc1)OCCN1C(=O)CCC12CCC(c1ccccc1)CC2 (stereo not drawn) | x | n | x | x | x | x
C[C@H](NC(=O)c1ncn2c1c(=O)[nH]c1ccccc12)c1ccccc1 | n | n | x | n | n | x
CC(=O)Nc1cccc(-c2ccnc3c2CC(C(=O)Nc2cccnc2)O3)c1 (stereo not drawn) | n | n | x | n | n | n
COC1=C(Nc2ccc(O)cc2)C(=O)c2ccccc2C1=O | n | n | n | n | n | x
COCCN1C(=O)[C@H]2C[C@@]13O[C@H](c1ccccn1)N=C3CC1c3ccccc3C[C@@]12C (stereo partly drawn) | x | n | x | x | n | x
O=C(CCN1C(=O)C2C3CC(C(Br)C3Br)C2C1=O)OCC(=O)c1ccccc1 (stereo not drawn) | 71.0 | n | n | n | n | n
CN(c1cccnc1)c1ccc(NC(=O)Cc2c[nH]c3ccccc23)cc1-c1cccnc1F | x | n | x | x | n | x
COc1ccc(NC(=O)C2(C)Cc3c(-c4ccc(C(N)=O)cc4)ccnc3O2)cn1 (stereo not drawn) | n | n | x | n | n | n
Cc1nc2c(C(=O)N3CCCCC3)cnn2c(C)c1Cc1ccccc1F | n | n | n | n | n | n
Cc1ccc(S(=O)(=O)N2CCN(C(=O)CN3CCOCC3)C2C(C)C)cc1 (stereo not drawn) | 59.0 | n | n | n | n | n
COc1ccc(CN2C(=O)COc3ccccc3C2c2nnnn2C2CCCCC2)cc1 (stereo not drawn) | x | n | x | x | x | x
SMILES | ABCB6 inh 2 | NR1D1 modulator | VLA-4 inh | Exocytosis inh | PG9 Ab binder | ABCB6 inh CP1
CN(C)C1=NC[C@H](Cc2ccccc2)N1CC1CCCC1 | 72.0 | n | n | n | n | n
CC1(C(=O)NS(=O)(=O)c2ccc(F)cc2F)CCN1C(=O)Cc1cccc2ccccc12 (stereo not drawn) | n | n | x | n | n | n
Cc1nc2c(C(=O)N3CCN(C)CC3)cnn2c(C)c1Cc1ccc(Cl)cc1 | n | n | n | n | n | n
COc1ccc(N2CCN(C(=O)c3cc(-c4ccc(F)cc4)[nH]c3C)CC2)cc1 | 71.0 | n | n | n | n | n
N#Cc1ccsc1NC(=O)COC(=O)c1ccc(NC(N)=O)cc1 | 74.0 | n | n | n | n | n
O=C(CSc1nc2ccccc2nc1N1CCCC1)N1CCN(c2cccc(C(F)(F)F)c2)CC1 | x | n | x | x | x | x
O=C(OCc1cn(Cc2ccccc2)nn1)N1CCOCC1 | x | n | x | x | x | x
O=S1(=O)C=CCN1Cc1cn(Cc2ccc(Cl)cc2)nn1 | x | n | x | x | x | x
O=C(CNS(=O)(=O)c1cc2ccccc2s1)N1CCN(c2ccccn2)CC1 | x | n | x | x | x | x
CCCN(CCC)CCCNC(=O)c1cc2cc3ccc(Cl)cc3nc2o1 | 73.0 | n | n | n | n | n
CC(=O)Nc1ccc(-c2ccnc3c2CC(C)(C(=O)Nc2cccc(Oc4ccccc4)c2)O3)cc1 (stereo not drawn) | n | n | x | n | n | n
COc1ccc(N(CC(=O)Nc2c(C)n(C)n(-c3ccccc3)c2=O)S(=O)(=O)c2ccc(C)cc2)cc1 | 72.0 | n | n | n | n | n
O=C(Nc1cccc(C(F)(F)F)c1)C1Cc2c(-c3ccccc3Oc3ccccc3)ccnc2O1 (stereo not drawn) | n | n | x | n | n | n
N#CCC[C@H]1CC[C@]2(CCCN(C(=O)c3ccco3)C2)O1 | x | n | x | x | x | x
CCOC(=O)C1=C(C)NC(C)=C(C(=O)OCC)C1C(=O)OCC(=O)N(C)Cc1ccccc1 | 74.0 | n | n | n | n | n
CC(C)C1CC(N(C)C)=CC(=S)N1 (stereo not drawn) | x | n | x | x | n | x
CC(C)c1ccc(CC(=O)N2CCC2(C)C(=O)NS(=O)(=O)c2cccc(OC(F)F)c2)cc1 (stereo not drawn) | n | n | x | n | n | n
CC(=O)Nc1ccc(-c2ccnc3c2CC(C(=O)Nc2cccc(OC(F)(F)F)c2)O3)cc1 (stereo not drawn) | 74.0 | n | x | n | n | n
CCC(CC)CN1CCC(CN2C(=S)NC[C@@H]2Cc2ccccc2)CC1 | x | n | x | x | n | x
CN(C)c1ccc(-c2ccnc3c2CC(C)(C(=O)Nc2ccc(F)c(Cl)c2)O3)cc1 (stereo not drawn) | n | n | x | n | n | n
COCCNC(=O)c1cc2nc(-c3ccccc3)cc(C)n2n1 | 68.0 | n | n | n | n | n
COC(=O)[C@@]12CCCCC3=C1N(CCC3)C(=O)[C@H]2CC(=O)N1CCN(C(=O)C2CC2)CC1 | x | n | x | x | x | x
CC1(c2nnnn2-c2ccc3c(c2)OCCO3)CSCC(=O)N1CCc1c[nH]c2ccccc12 (stereo not drawn) | x | n | x | x | x | x
